Rows were chosen to be rich in hits. Some 1.3% of all compounds tested hit in one or more screens of this group.
S1P4 agonist – activates the human S1P4 receptor | activation, % at 4.98 µM | AID 1509 | S1P4-expressing cell line, agonist reporter assay | hit rate 0.35% among 220,000; in the data active means activation above about 11%
GALR2 agonist – GALR2 (human) receptor agonism | AID 803 | activation, % (no concentration beside the values) | hit rate 0.48% among 140,000 | O43603 | GALR2-expressing cells, agonist activation read-out; in the data active means activation above about 5%, passing the limit was not always enough
Target sequence (O43603 whole entry, looked up): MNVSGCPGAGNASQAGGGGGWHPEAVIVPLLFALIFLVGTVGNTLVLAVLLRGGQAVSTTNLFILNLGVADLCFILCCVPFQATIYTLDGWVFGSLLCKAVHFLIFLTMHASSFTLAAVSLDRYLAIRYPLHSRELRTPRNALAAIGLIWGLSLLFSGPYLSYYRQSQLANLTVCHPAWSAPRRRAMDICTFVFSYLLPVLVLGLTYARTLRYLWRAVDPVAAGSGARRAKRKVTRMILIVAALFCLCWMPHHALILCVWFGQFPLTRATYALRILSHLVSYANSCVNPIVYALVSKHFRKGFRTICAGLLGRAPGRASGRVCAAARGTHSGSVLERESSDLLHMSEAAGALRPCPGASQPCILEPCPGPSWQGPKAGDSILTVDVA
GALR2 antag – GALR2 (human) receptor antagonism | hit rate 0.39% among 140,000 | inhibition, % at 4 µM | GALR2-expressing cells, antagonist mode | O43603 | AID 828; in the data active means inhibition above about 27%;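 further: cells stimulated with galanin 1-16 at roughly its EC80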
S1P3 antagonist – S1P3 (human) receptor antagonism; Q99500; CHO S1P3 NFAT-BLA reporter, FRET fluorescence, antagonist mode; inhibition, % at 4.98 µM; hit rate 0.27% among 170,000; AID 485;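 active means inhibition above the plate cutoff, the mean inhibition of test wells on that plate plus 3 SD, cut at about 28% in these data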;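 further: cells challenged with S1P at its EC80 of 0.8 µM; blue over green emission ratio from cleaved BLA substrate after 4 h stimulation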
S1P4 antag – human S1P4 receptor antagonism; S1P4-expressing cells, antagonist mode, reporter read-out; AID 1510; inhibition, % at 4.98 µM; hit rate 0.26% among 220,000; O95977; in the data active means inhibition above about 29%
S1P4 agonist cf – human S1P4 agonism, confirmation; shares compounds with S1P4 agonist; S1P4 agonist cell-based reporter assay; activation, % at 4.98 µM; hit rate 7% among 740; in the data active means activation above about 12%
S1P1 ag – counter-screen for S1P4 agonists: agonists of human S1P1; AID 1563; S1P1 agonist cell-based assay, activation; hit rate 4% among 740; activation, % at 4.98 µM; shares compounds with S1P4 agonist; in the data active means activation above about 21%
Hits are given with their value.

What do the screens show for `CC1=Nc2ccccc2/C1=C/c1c(N)n2c(S(=O)(=O)CC(C)C)nsc2nc1=O`?
S1P4 agonist: 20; S1P3 antagonist: inactive; S1P4 antag: inactive; S1P4 agonist cf: inactive; S1P1 ag: inactive

Results for O=C1c2cccc3cc([N+](=O)[O-])cc(c23)C(=O)N1CCN1CCCC1 ?
S1P4 agonist: 24; S1P3 antagonist: inactive; S1P4 antag: inactive; S1P4 agonist cf: 23; S1P1 ag: 92

What do the screens show for `Cc1c(C(=O)OCC(=O)Nc2cccc(S(N)(=O)=O)c2)oc2c1ccc1ccccc12`?
S1P4 agonist: inactive; S1P3 antagonist: inactive; S1P4 antag: inactive

How did CN(C)CCCNS(=O)(=O)c1ccc(N2CCC(c3ccc(Cl)cc3)=N2)cc1 do in these assays?
S1P4 agonist: 96.0; GALR2 agonist: 131.7; GALR2 antag: inactive; S1P4 antag: inactive; S1P4 agonist cf: 58.6; S1P1 ag: 153.3

How did CCCN(CC1CCCO1)C(=O)CCc1nnc(-c2cc(C)on2)o1 (stereo not drawn) do in these assays?
S1P4 agonist: inactive; S1P3 antagonist: inactive; S1P4 antag: inactive

Results for COc1ccc2cc(OC)c(C(=O)N3CCOCC3)cc2c1 ?
S1P4 agonist: 14; S1P3 antagonist: inactive; S1P4 antag: inactive; S1P4 agonist cf: inactive; S1P1 ag: inactive

Results for COCCNC(=O)CSc1nc2cc3c(cc2c(=O)n1Cc1ccco1)OCO3 ?
S1P4 agonist: inactive; GALR2 agonist: inactive; GALR2 antag: inactive; S1P4 antag: inactive

What do the screens show for `Cc1ccc(NC(=O)c2ccc(OC(=O)CCN3C(=O)c4ccccc4C3=O)cc2)cc1`?
S1P4 agonist: 11.3; GALR2 agonist: inactive; GALR2 antag: inactive; S1P4 antag: inactive; S1P4 agonist cf: inactive; S1P1 ag: inactive

Results for CCOc1ccc(NC(=O)CCC(=O)NNC(=O)c2ccco2)cc1 ?
S1P4 agonist: inactive; S1P3 antagonist: inactive; S1P4 antag: inactive

What do the screens show for `O=C(CNC1CCCCC1)Nc1cc(S(=O)(=O)N2CCOCC2)ccc1Cl`?
S1P4 agonist: inactive; S1P3 antagonist: inactive; S1P4 antag: inactive

Results for COCCCNC(=O)c1ccc(Cn2c(=O)[nH]c3ccccc3c2=O)cc1 ?
S1P4 agonist: 12; GALR2 agonist: inactive; GALR2 antag: inactive; S1P3 antagonist: inactive; S1P4 antag: inactive; S1P4 agonist cf: inactive; S1P1 ag: inactive

What do the screens show for `COc1ccc(OC)c(/C=N/NC(=O)Cc2nc3ccccc3[nH]2)c1`?
S1P4 agonist: 11.5; GALR2 agonist: inactive; GALR2 antag: inactive; S1P3 antagonist: inactive; S1P4 antag: inactive; S1P4 agonist cf: inactive; S1P1 ag: inactive

What do the screens show for `O=C(Cc1ccccc1)N/N=C/c1ccc2c(c1)OCO2`?
S1P4 agonist: inactive; S1P3 antagonist: inactive; S1P4 antag: inactive

How did Cc1cc(C(=O)CN2C(=O)NC(C)(CC(C)C)C2=O)c(C)n1-c1ccc2c(c1)OCO2 (stereo not drawn) do in these assays?
S1P4 agonist: 13; GALR2 agonist: inactive; GALR2 antag: inactive; S1P3 antagonist: inactive; S1P4 antag: inactive; S1P4 agonist cf: inactive; S1P1 ag: inactive

How did CCC1=Nc2cc(C(=O)NCCCOC)ccc2Sc2ccccc21 do in these assays?
S1P4 agonist: inactive; GALR2 agonist: inactive; GALR2 antag: inactive; S1P4 antag: inactive

How did O=C(CN1C(=O)CSc2ccc(S(=O)(=O)N3CCOCC3)cc21)NCCCN1CCOCC1 do in these assays?
S1P4 agonist: 17; S1P3 antagonist: inactive; S1P4 antag: inactive; S1P4 agonist cf: inactive; S1P1 ag: inactive

Results for COc1ccccc1Nc1ccc(N)cc1 ?
S1P4 agonist: 13; S1P3 antagonist: inactive; S1P4 antag: inactive; S1P4 agonist cf: inactive; S1P1 ag: inactive

What do the screens show for `Cc1nccc2[nH]c(=O)c(C(=O)NC(C)CCc3ccccc3)cc12` (stereo not drawn)?
S1P4 agonist: 24.1; S1P3 antagonist: inactive; S1P4 antag: inactive; S1P4 agonist cf: inactive; S1P1 ag: inactive

Results for CCN(CC)C(=O)c1sc(NC(=O)c2ccc(C)c([N+](=O)[O-])c2)c(C#N)c1C ?
S1P4 agonist: inactive; GALR2 agonist: inactive; GALR2 antag: inactive; S1P4 antag: inactive

What do the screens show for `Cc1ccc(C(=O)NCc2cccnc2)cc1S(=O)(=O)Nc1ccccc1`?
S1P4 agonist: inactive; S1P3 antagonist: inactive; S1P4 antag: inactive

What do the screens show for `COc1ccccc1CNC(=O)/C=C/c1cc2c(cc1Br)OCO2`?
S1P4 agonist: inactive; GALR2 agonist: inactive; GALR2 antag: inactive; S1P4 antag: inactive

What do the screens show for `O=C(COC(=O)C1CCN(C(=O)c2ccc(Cl)cc2)CC1)c1ccco1`?
S1P4 agonist: inactive; GALR2 agonist: inactive; GALR2 antag: inactive; S1P3 antagonist: inactive; S1P4 antag: inactive

What do the screens show for `NS(=O)(=O)c1ccc(N/N=C/c2cn(-c3ccccc3)nc2-c2cccs2)c([N+](=O)[O-])c1`?
S1P4 agonist: 38; S1P3 antagonist: inactive; S1P4 antag: inactive; S1P4 agonist cf: inactive; S1P1 ag: inactive

What do the screens show for `Cc1c(Br)ccc(NC(=O)c2ccccc2[N+](=O)[O-])c1C`?
S1P4 agonist: inactive; S1P3 antagonist: inactive; S1P4 antag: inactive

What do the screens show for `CCC(C)NCCC(=O)Nc1ccc(Cl)c(S(=O)(=O)Nc2ccc(Cl)cc2)c1` (stereo not drawn)?
S1P4 agonist: 19; S1P3 antagonist: inactive; S1P4 antag: inactive; S1P4 agonist cf: inactive; S1P1 ag: inactive

What do the screens show for `C/C(Cn1nnc2ccccc21)=N/OC(=O)c1c(F)cccc1F`?
S1P4 agonist: inactive; S1P3 antagonist: inactive; S1P4 antag: inactive

What do the screens show for `COc1ccc(Br)cc1/C=N/NC(=O)C(c1ccncc1)N1CCOCC1` (stereo not drawn)?
S1P4 agonist: inactive; GALR2 agonist: inactive; GALR2 antag: inactive; S1P3 antagonist: inactive; S1P4 antag: inactive

How did COC(=O)C(CCSC)NC(=O)c1cc2c(n(-c3ccccc3)c1=O)CC(C)(C)CC2=O (stereo not drawn) do in these assays?
S1P4 agonist: inactive; GALR2 agonist: inactive; GALR2 antag: inactive; S1P3 antagonist: inactive; S1P4 antag: inactive

Results for CC(C)NC(=O)C1CCN(C(=O)c2cc3sccc3n2Cc2ccc(F)cc2)CC1 ?
S1P4 agonist: 16.0; GALR2 agonist: inactive; GALR2 antag: inactive; S1P3 antagonist: inactive; S1P4 antag: inactive; S1P4 agonist cf: inactive; S1P1 ag: inactive

What do the screens show for `CCOC(=O)CC1Sc2ccccc2NC1=S` (stereo not drawn)?
S1P4 agonist: 63.4; S1P3 antagonist: inactive; S1P4 antag: inactive; S1P4 agonist cf: inactive; S1P1 ag: inactive

What do the screens show for `O=C(O/N=C1\CCS(=O)(=O)c2sccc21)c1c(F)cccc1F`?
S1P4 agonist: 33.0; S1P3 antagonist: inactive; S1P4 antag: inactive; S1P4 agonist cf: inactive; S1P1 ag: inactive
